POLH inh = DNA polymerase eta (human) inhibition; Potency, µM (series often up to 114 µM), without a hit: at the top dose activity change, negative = inhibition, actives largely listed as inhibitors; Q9Y253; recombinant Pol eta, fluorescent DNA replication assay; 390,000 compounds, 1.2% hits; AID 588591; note: % is set by controls: 0 for no effect and ±100 for the full control effect
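Pol eta (10 nM) was preincubated with compounds for 15 min at room temperature, after which fluorescent replication substrate (50 nM final) was added to start the reaction. Fluorescence was read kinetically at 0 and 10 min.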
POLB inh = inhibitors of human DNA polymerase beta. Pol beta primer extension/strand displacement, fluorescence kinetic. Potency, µM (doses to about 114 µM), inactives show top-dose activity change, negative = inhibition, most hits filed as inhibitors. 340,000 compounds, 1.3% hits. AID 485314; note: % is set by controls: 0 for no effect and ±100 for the full control effect
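Homogeneous kinetic assay of primer extension and strand displacement by 10 nM Pol beta, preincubated 15 min at room temperature with compound before 50 nM substrate (final) was added. Read at 0 and 10 min; four-parameter Hill fit.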
APE1 inh = APE1 (human) endonuclease inhibition. AID 2517. recombinant APE1, TAMRA/BHQ-2 abasic DNA cleavage fluorescence. 350,000 compounds, 0.35% hits. P27695. Potency, µM (titrated, usually from 65.8 µM), for the others: top-dose activity change, negative = inhibition, hits mostly inhibitors;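 note: plate controls were vehicle for no effect and reference inhibitor for full effect; nearly all actives have a fitted effect of over 55% in size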
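Compound pre-exposure to 0.75 nM APE1, 15 min at ambient temperature. Reaction initiated with 50 nM TAMRA/BHQ-2 THF substrate, read immediately in kinetic mode, 525 nm excitation, 598 nm emission.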
POLK inh = blocks human DNA polymerase kappa activity; 400,000 compounds, 0.53% hits; AID 588579; purified Pol kappa, fluorescent DNA synthesis assay, 10 min; Potency, µM (highest dose often 107 µM), for inactives: at the top dose activity, negative = inhibition, actives largely listed as inhibitors; note: % is set by controls: 0 for no effect and ±100 for the full control effect
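Kinetic fluorescence readout at 0 and 10 min followed reaction start with substrate at 50 nM final. Beforehand, enzyme (10 nM Pol kappa) stood 15 min with compound at room temperature; buffer-only wells were negative controls.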
GLS inhibitor = glutaminase GLS (human) inhibition; O94925; GLS enzymatic activity, qHTS titration; Potency, µM (doses to about 45.5 µM), without a hit: at the top dose activity change, negative = inhibition, actives largely listed as inhibitors; 410,000 compounds, 0.21% hits; AID 624170; note: % is set by controls: 0 for no effect and ±100 for the full control effect
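hKGA; 45 mM KH2PO4 pH 8.2 + 0.02% Tween-20; cpd via pin tool; 1 mM Gln soln; GluOx/HRP/Amplex Red; RT 30 min; fluor. t0 & final.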
POLI inh = inhibitors of human DNA polymerase iota. AID 588590. 390,000 compounds, 1% hits. Pol iota fluorescent replication assay, 10 min. Q9UNA4. Potency, µM (series often up to 115 µM), for inactives: top-dose activity, negative = inhibition, hits mostly inhibitors
Target sequence (Q9UNA4 whole entry, looked up): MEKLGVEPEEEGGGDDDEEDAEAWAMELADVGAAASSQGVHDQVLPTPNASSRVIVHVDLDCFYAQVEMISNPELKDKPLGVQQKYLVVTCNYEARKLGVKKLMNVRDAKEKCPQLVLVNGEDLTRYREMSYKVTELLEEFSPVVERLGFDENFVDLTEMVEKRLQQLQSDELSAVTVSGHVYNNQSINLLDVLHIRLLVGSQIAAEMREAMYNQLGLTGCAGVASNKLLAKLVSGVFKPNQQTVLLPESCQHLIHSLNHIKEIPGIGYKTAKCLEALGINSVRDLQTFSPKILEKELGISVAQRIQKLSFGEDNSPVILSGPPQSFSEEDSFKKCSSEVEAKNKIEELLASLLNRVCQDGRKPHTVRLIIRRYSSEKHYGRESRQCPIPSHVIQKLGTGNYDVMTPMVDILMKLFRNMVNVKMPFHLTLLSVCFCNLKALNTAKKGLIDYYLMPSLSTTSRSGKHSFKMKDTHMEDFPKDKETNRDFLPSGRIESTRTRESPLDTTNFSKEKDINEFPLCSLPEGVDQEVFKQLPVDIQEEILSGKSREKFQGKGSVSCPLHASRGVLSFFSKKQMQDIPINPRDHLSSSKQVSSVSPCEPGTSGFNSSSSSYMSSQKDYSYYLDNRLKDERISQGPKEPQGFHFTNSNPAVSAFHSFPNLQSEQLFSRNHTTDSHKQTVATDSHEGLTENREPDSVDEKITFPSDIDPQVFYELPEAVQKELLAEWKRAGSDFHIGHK
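Fluorescent replication assay read twice, at 0 min and 10 min after adding 50 nM (final) substrate. Enzyme (10 nM) and compounds were first incubated 15 min at room temperature; enzyme-free buffer wells were negative controls.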
Numbers without * were called inactive; u = inconclusive; x = not tested or not shown; ! = a repeat was not active; [ ] = dose if it differs, or a comment. In the library only some 2.4% were active in any assay of this set; here they are far more common. Calls come from the whole dose curve; as a rule, active = well fitted curve in the direction sought with a large enough effect; inconclusive = small, poorly fitted or top-dose-only effect, or another doubt; inactive = no such curve, though single readings can be large; an effect the other way counts as inactive or inconclusive. Potency is the fitted concentration of half-maximal effect.

SMILES | POLH inh | POLB inh | APE1 inh | POLK inh | GLS inhibitor | POLI inh
CCOC(=O)c1sc(N/N=C/c2ccccc2)nc1C | -21% | 30% | -2% | -2% | u | 29%
COc1ccccc1CNC(=O)COC(=O)c1c(C)nn(-c2ccccc2)c1Cl | 0% | -1% | 21% | -10% | -9% | 6%
N#C/C(=C\c1ccc(Cl)cc1)c1nc2ccccc2[nH]1 | 0% | 0% | x | -10% | 10% | 41%
CC(=O)N1CCc2cc(S(=O)(=O)CCC(=O)NCc3ccc4c(c3)OCO4)ccc21 | u | 45µM* | 0% | -11% | -3% | -12%
CCN(Cc1ccccc1)c1nc2c(S(=O)(=O)c3ccccc3)nnn2c2ccc(Cl)cc12 | 5% | -12% | x | -23% | 0% | 31%
Cc1ccc(S(=O)(=O)c2cc3c(=O)n4ccccc4nc3n(CC3CCCO3)c2=N)cc1C (stereo unspecified) | -18% | -1% | 0% | -4% | -5% | 17%
Cc1ccc(NC(=O)c2ccco2)c([N+](=O)[O-])c1 | -9% | -3% | -2% | -11% | -3% | 20%
CCOc1ccc(C2C(C(=O)Nc3ccccc3)=C(C)Nc3nc(SCc4cccc(OC)c4)nn32)cc1 (stereo unspecified) | -4% | 1% | x | -4%[60.1 µM] | -2% | 12%
COc1ccc(/C=C2/SC(=O)N(CC(=O)Nc3cc(C)on3)C2=O)cc1OC | -15% | -19% | 3% | -5% | -1% | 14%
COc1ccc(C)cc1NC(=O)COC(=O)CCC(=O)c1cccs1 | -6% | x | 11% | -1% | 0% | 19%
COc1ccc(OCC(=O)NCC(c2ccc(OC)cc2)N2CCCCC2)cc1 (stereo unspecified) | -3% | 89µM*! | 8% | -2% | 0% | 17%
Cc1ccccc1NC(=O)CN1C(=O)S/C(=C\c2ccc(-c3cccc(C(=O)O)c3C)o2)C1=O | u | 35µM* | 0% | u | 1% | u
COc1ccccc1C(=O)NNc1ncc(C)s1 | -7% | -11% | 19% | -2% | 6.3µM* | 64%
O=C(N/N=C/c1ccc([N+](=O)[O-])o1)C(=O)Nc1ccc(C(=O)O)cc1 | u | u | -8% | -19% | -12% | u
O=C1CCCC/C1=C\Nc1ccc(O)cc1 | -3% | -4% | u | -3% | 58% | 25µM*
Cc1cc(C)c(S(=O)(=O)Nc2ccc3oc4c(c3c2)C(=O)CC(C)(C)C4)cc1C | -10% | -12% | x | -3% | -2% | 79µM*
O=C(N/N=C/C=C/c1ccco1)c1cnccn1 | u | -14% | 3% | -24% | 7% | u
CCCCNC(=O)CC1N=C2c3ccccc3N=C(SCC(=O)Nc3cccc(OC)c3)N2C1=O (stereo unspecified) | 5% | 16% | 14% | -2% | 7.1µM* | 0%
Cc1nn(CCc2nc(-c3ccco3)cs2)c2[nH]c(=O)cc(C(F)(F)F)c12 | 32µM* | 22µM* | u | 35µM* | 17% | 13µM*
CCn1c2ccccc2c2cc(NC(=O)COC(=O)c3ccccc3F)ccc21 | -15% | 24% | 3% | -12% | 4% | 23%
COc1ccc2nc(/C(C#N)=C\c3ccc(Oc4ccc([N+](=O)[O-])cn4)cc3)[nH]c2c1 | u | -11% | -8% | -5% | -3% | 57%
CCC(=O)N(CCC(c1ccco1)C(C)C)Cc1ccccc1 (stereo unspecified) | -22% | 3% | -1% | -8% | -3% | 137%
CN(C)CCCNc1nc2cc(-c3cccc(C(F)(F)F)c3)sc2c(=O)n1C | x | x | x | x | 4% | x
O=C(NCCc1ccccc1)c1ccc2nc(-c3ccco3)c(-c3ccco3)nc2c1 | u | 7.9µM* | u | u | -11% | u
CN=c1sc2c(n1C)C(=O)c1ccccc1C2=O | 79µM* | x | x | -3% | 3% | u
SMILES | POLH inh | POLB inh | APE1 inh | POLK inh | GLS inhibitor | POLI inh
O=c1[nH]c(Nc2ccc(F)cc2)cc2ccccc12 | 22µM* | -16% | 7% | -6% | 21% | 7.1µM*
Cc1nc2cc(C(=O)OCC(=O)NC(C)C(C)C)ccc2n1-c1ccccc1 (stereo unspecified) | -14% | -2% | 7% | 0% | -6% | 13%
Cn1c(N)c(C(=O)COC(=O)COc2ccc(C#N)cc2)c(=O)n(C)c1=O | -8% | 29% | 12% | -4% | 4% | u
Cc1ccc(-c2nn(-c3ccccc3)c3[nH]c(=O)c(CNCc4ccccc4)cc23)cc1 | -17% | 19% | -1% | -11% | u | 36%
COC(=O)c1ccc(OC(=O)c2ccccn2)cc1 | 9% | u | -1% | -9% | 16% | 18µM*
CCOC(=O)c1cc(-c2ccccc2)n(CCCC(=O)Nc2cccc(C)c2)c1C | -7% | -13% | x | -18%[60.1 µM] | -12% | -16%
O=c1c2cc(F)ccc2sn1-c1ccccc1 | -5% | x | 39% | -6% | 7.1µM* | -13%
Cc1cc(C)c(NC(=O)CSC2=Nc3ccccc3C3=NC(CC(=O)NCc4cccs4)C(=O)N23)c(C)c1 (stereo unspecified) | -8% | 16% | x | -3% | 11µM* | 31%
O=C(/C=C/c1ccco1)N(Cc1ccc(Cl)cc1)C1CCS(=O)(=O)C1 (stereo unspecified) | u | 2% | 7% | u | -6% | 40µM*
CC(=O)C[C@H](O)CC(=O)[C@H]1OC(=O)[C@H](C)CCCCc2ccccc21 | -11% | x | 39% | 10% | -4% | 19%
CC1(C)CC(=O)C2=C(C1)NC(Nc1nc3ccccc3o1)=NC2c1ccccn1 (stereo unspecified) | -21% | 27% | 11% | -11% | -19% | 53%
CCN(CC)C(=O)CSc1nc2ccccc2c(=O)n1-c1cccc(OC)c1 | -4% | 5% | -1% | -5% | -2% | 11%
O=S(=O)(/N=S1\CC=CCN1S(=O)(=O)c1ccccc1)c1ccccc1 (stereo unspecified) | -12% | x | x | -8% | -6% | 28µM*
Oc1cc(NCCN2CCOCC2)cc2cccnc12 | -9% | x | 7% | -10% | 10% | 7.1µM*
COc1ccc(C(=O)COC(=O)/C=C/c2ccco2)cc1F | u | x | u | u | 1% | 35µM*
CC(=O)c1c(C)[nH]c(C(=O)Nc2cc(C)ccc2C)c1C | -12% | 37% | 4% | 0% | -1% | 1%
N=c1oc2cc(O)ccc2cc1C(=O)Nc1ccc(Cl)cc1 | 79µM* | 1% | -25% | -9% | 2% | 9%
O=C(N/N=C/c1ccc([N+](=O)[O-])o1)C1CC1 | 40µM* | 18µM* | u | -28% | -1% | 22µM*
CCCCN(CCCC)c1ccc(C(=O)c2ccccc2C(=O)O)c(O)c1 | -2% | 89µM* | -6% | -6% | 15% | -43%
O=c1cc2nc(-c3ccccc3)nc(SCc3cccc(Br)c3)n2[nH]1 | u | u | x | -10% | 0% | -19%
O=C(/C=C/c1ccccc1)c1cccs1 | x | x | -8% | -3%[19.4 µM] | x | x

Screens from PubChem.
